DT40 TDP1 no CPT = qHTS for Inhibitors of human tyrosyl-DNA phosphodiesterase 1 (TDP1): qHTS in cells in absence of CPT | 15% of 420,000 active | Potency, µM (highest dose often 46.2 µM), for the others: at the highest dose activity change, negative = growth inhibition, actives largely listed as inhibitors | DT40 Tdp1-/- hTDP1 cells, no CPT, ATP luminescence, 48 h | AID 686978, 2013; further: potency means the concentration at half of the fitted maximal effect; on the % scale 0 is the no-effect control and ±100 the full control effect; nearly all actives have a fitted effect of over 55% in size
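Chicken DT40 Tdp1-/- cells stably complemented with human TDP1 were seeded at 400 cells/well with DMSO in place of 20 nM camptothecin. After compound pinning, cells grew at least 48 hr at 37 °C; viability read by CellTiter-Glo luminescence.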
IL1B secr inh = qHTS for Inhibitors of Inflammasome Signaling: IL-1-beta AlphaLISA Primary Screen. 4.7% of 360,000 active. THP-1 LPS/ATP IL-1B secretion, AlphaLISA, 16 h; hits give low values. activity change, % at 57.5 µM; in the data active means activity change below about -50%; inconclusive means mostly about -30% to -49%; further: on the % scale 0 is the no-effect control and ±100 the full control effect
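Secreted IL-1B measured by AlphaLISA bead assay after 16 h compound exposure of THP-1 cells; compounds (final up to 57.5 uM) added 1 h before LPS (250 ng/mL) and ATP (1.25 mM) stimulation; lower signal means less secretion.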
TDP1 inh = qHTS Assay for Inhibitors of Tyrosyl-DNA Phosphodiesterase (TDP1). Tyrosyl-DNA phosphodiesterase 1 (Homo sapiens), Q9NUW8. recombinant TDP1, AlphaScreen DNA substrate cleavage. Potency, µM (highest dose often 130 µM), without a hit: at the highest dose activity change, negative = inhibition, most hits filed as inhibitors. 0.28% of 350,000 active. AID 485290, 2010; further: potency means the concentration at half of the fitted maximal effect; on the % scale 0 is the no-effect control and ±100 the full control effect; nearly all actives have a fitted effect of over 40% in size
Target sequence (Q9NUW8 whole entry, looked up): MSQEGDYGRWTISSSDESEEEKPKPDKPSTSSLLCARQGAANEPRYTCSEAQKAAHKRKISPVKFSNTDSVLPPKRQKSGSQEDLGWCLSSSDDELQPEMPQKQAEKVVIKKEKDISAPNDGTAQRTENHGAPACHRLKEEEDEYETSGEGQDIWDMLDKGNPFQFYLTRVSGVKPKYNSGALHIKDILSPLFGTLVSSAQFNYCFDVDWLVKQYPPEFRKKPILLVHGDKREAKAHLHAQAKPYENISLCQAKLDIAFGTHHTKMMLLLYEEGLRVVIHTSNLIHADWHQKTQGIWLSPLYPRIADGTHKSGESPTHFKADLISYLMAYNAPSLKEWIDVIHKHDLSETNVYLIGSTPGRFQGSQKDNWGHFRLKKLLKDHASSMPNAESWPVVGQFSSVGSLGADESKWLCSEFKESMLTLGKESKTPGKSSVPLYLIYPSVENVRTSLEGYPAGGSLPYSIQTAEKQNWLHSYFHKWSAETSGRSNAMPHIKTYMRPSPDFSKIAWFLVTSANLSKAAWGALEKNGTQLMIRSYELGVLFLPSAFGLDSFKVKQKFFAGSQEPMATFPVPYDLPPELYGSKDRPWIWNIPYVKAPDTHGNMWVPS
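E. coli-derived human Tdp1, 1 nM final. Cpd preinc 15 min RT; substrate 15 nM final, 5 min RT; AS bead mix 10 ug/ml final, 10 min RT. Signal loss = tyrosine-FITC cleavage. No-enzyme wells = max signal.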
DT40 TDP1 CPT = qHTS for Inhibitors of human tyrosyl-DNA phosphodiesterase 1 (TDP1): qHTS in cells in presence of CPT; chicken DT40 Tdp1-/-;hTDP1 cells + 20 nM CPT, ATP luminescence, 48 h; Potency, µM (doses to about 46.2 µM), inactives show top-dose activity change, negative = growth inhibition, most hits filed as inhibitors; 12% of 420,000 active; further: potency means the concentration at half of the fitted maximal effect; on the % scale 0 is the no-effect control and ±100 the full control effect; nearly all actives have a fitted effect of over 55% in size
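Chicken DT40 Tdp1-/- cells stably complemented with human TDP1 were seeded at 400 cells/well in medium containing 20 nM camptothecin, exposed to pin-transferred compounds, and grown at 37 °C for at least 48 hr. Viability was read as ATP luminescence.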
HepG2 tox = qHTS for Inhibitors of TGF-b: Cytotox Counterscreen; HepG2 CAGA-GFP viability, ATP luminescence, 18 h; Potency, µM (series often up to 46.1 µM), for inactives: at the highest dose activity change, negative = cytotoxicity, actives largely listed as cytotoxic; 0.76% of 410,000 active; further: potency means the concentration at half of the fitted maximal effect
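CellTiter-Glo luminescence gave cytotoxicity after 18 hours at 37 degrees C. The cells were HepG2 CAGA-GFP in 1% FBS DMEM, stimulated with 500 pg/mL TGF-beta after compound addition. %Activity was normalised to no-cell wells (complete cell-killing) and DMSO (no toxicity), and curves were fitted and classified.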
TGFb SMAD3 inh = qHTS for Inhibitors of TGF-b | HepG2 CAGA-GFP TGF-b/SMAD3 reporter, GFP fluorescence, 18 h; TGF-beta stimulated, 500 pg/mL final | Potency, µM (titrated, usually from 46.1 µM), for inactives: at the top dose activity, negative = inhibition, usual class: inhibitors | 1.2% of 410,000 active; further: potency means the concentration at half of the fitted maximal effect; on the % scale 0 is the no-effect control and ±100 the full control effect; nearly all actives have a fitted effect of over 65% in size
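HEPG2 CAGA-GFP reporter cells (1000/well, DMEM with 1% FBS) received compounds, then recombinant TGF-beta at 500 pg/mL final for 18 hours at 37 degrees C. Per-cell GFP summed per well was normalised to unstimulated and stimulated DMSO controls before curve fitting.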
An asterisk follows results filed as active; ? = inconclusive; . = not tested or not shown; [ ] = another dose, or the depositor's remark. In the library only some 19% were active in any assay of this set; here they are far more common. Unless noted, the call rests on the fitted dose curve; in most records, active means well fitted curve in the direction sought with a large enough effect; inconclusive means small, poorly fitted or top-dose-only effect, or another doubt; inactive means no such curve, though single readings can be large; an effect the other way counts as inactive or inconclusive.

SMILES | DT40 TDP1 no CPT | IL1B secr inh | TDP1 inh | DT40 TDP1 CPT | HepG2 tox | TGFb SMAD3 inh
CC(=O)N1CCc2cc(NC(=O)C3(C)CCN3Cc3ccccc3OC(F)F)ccc21 (configuration not stated) | 18.4µM* | -9.4 | . | 25.9µM* | -29.3% | 5.9%
CC(C)C[C@H](NC(=O)[C@@H]1Cc2c([nH]c3ccccc23)C2c3ccccc3C(=O)N21)C(=O)N1CCC[C@@H]1C(=O)O (some centres not stated) | 0.2% | 16.6 | . | -1.4% | -0.6% | 5.6%
CSc1ccc(C2C(C#N)=C(N)Oc3c2ccc(=O)c2c(C)oc(C)c32)cc1 (configuration not stated) | 16.4µM* | -7.6 | -2.1% | 18.4µM* | -10.9% | 74.6%
COc1ccc(CNC(=O)COC(=O)c2ccc(S(=O)(=O)N3CCCCC3)cc2)cc1 | -21.2% | 5.9 | -4.0% | 1.6% | -6.5% | -1.8%
CCC(NC(=O)CCc1nnc(-c2cc(C)on2)o1)C12CC3CC(CC(C3)C1)C2 (configuration not stated) | 16.4µM* | 25.0 | 6.2% | 20.6µM* | 4.7% | 0.5%
COc1ccc(C(=O)N2CCC(C(=O)N3CCN(c4ccccc4)CC3)CC2)cc1 | -16.8% | 3.5 | . | -0.9% | 2.0% | 4.0%
CN(C)CCN(C(=O)/C=C/c1cccs1)c1nc2ccc(Br)cc2s1 | ? | 23.1 | 3.5% | ? | -36.2% | -12.4%
COc1ccc(CCN2CC(C(=O)OCC(=O)NC(C)c3cccc(Cl)c3)CC2=O)cc1OC (configuration not stated) | -12.4% | -13.4 | -0.1% | -14.0% | 1.6% | ?
COc1ccc(Cl)cc1NC(=O)CN(C)C(=O)Cn1cnnn1 | -0.4% | 14.8 | 0.3% | -5.0% | 15.6% | 13.3%
COc1cc(C(CCN2CCCC2)c2c(OC)cc(OC)c3c(C)cc(=O)oc23)cc(OC)c1OC (configuration not stated) | 23.1µM* | 7.3 | 6.8% | 13µM* | -0.5% | 2.9%
O=C(CCl)Nc1ccccc1C(=O)NCc1ccccc1 | ? | -82.9* | 1.2% | 23.1µM* | -4.2% | 6.2%
N[C@@H](CCCCNC(=O)CCCC[C@@H]1SC[C@H]2NC(=O)N[C@H]12)C(=O)O | . | . | 29.2% | . | . | .
CC[C@]12c3[nH]c4ccc(OC)cc4c3CCN1C(=O)C(CC(=O)NCCc1ccccn1)C[C@@H]2C(=O)N1CCN(C(=O)C2CC2)CC1 (some centres not stated) | -3.4% | 3.0 | 0.5%[56.1 µM] | -14.7% | 17.7% | 3.9%
CC(=O)Nc1ccccc1OCc1cc(=O)n2c3c(sc2n1)CCCC3 | -15.5% | . | 6.4% | 0.1% | 0.6% | -8.7%
CC1(C(=O)N/N=C/c2ccc3c(c2)OCO3)CC1(Br)Br (configuration not stated) | -1.7% | -1.4 | 2.3% | -19.3% | 4.8% | -0.8%
Cc1nn2c(NCc3ccccn3)cc(C(C)C)nc2c1-c1ccccc1 | ? | 0.0 | 6.8% | 16.4µM* | -61.4% | 11.2µM*
CN(C(=O)C1CCC(=O)N(CCc2ccc(Cl)cc2)C1)C1CCOCC1 (configuration not stated) | 0.1% | -2.2 | 1.1% | -5.2% | 1.6% | 16.1%
CC1CCN(S(=O)(=O)c2ccc3c(c2)N(CC(=O)NC(C)c2ccccc2)C(=O)CS3)CC1 (configuration not stated) | ? | . | -2.9% | ? | -26.7% | ?
O=C(O)C1=CC[C@@H](c2ccc(Cl)cc2)N(S(=O)(=O)c2ccc(Cl)cc2)[C@H]1c1cccc(Cl)c1 | -8.3% | 37.1 | -0.1% | -23.0% | -27.8% | ?
CCCC(=O)N1CCC1(C)C(=O)NS(=O)(=O)c1cc(C)ccc1F (configuration not stated) | -13.7% | -3.4 | . | -16.0% | 1.2% | 2.1%
CCCCCN=c1ccn(Cc2ccccc2)c2ccccc12 | 2.11µM* | . | 6.0% | 2.66µM* | . | .
CCN(CC)S(=O)(=O)c1cccc(-c2nnc(SC(C)C#N)n2Cc2ccccc2)c1 (configuration not stated) | 18.4µM* | -18.9 | 0.0% | 14.6µM* | -16.8% | -0.4%

Screening data deposited in PubChem BioAssay by National Center for Advancing Translational Sciences (NCATS).
